# Out of some 100,000 compounds screened, about 770 (0.77%) were called active. This excerpt belongs to a sample that is enriched for actives. Unmarked numbers belong to inactive results. Cut-off read from the data, not from the text of the source: active = inhibition above about 50%; inactive = the rest.
# Molecular target: Gag-Pol polyprotein (Human immunodeficiency virus type 1 group M subtype B (isolate HXB2)) (UniProt P04585)
# Test: RNase H inhibition, HIV 1 Gag Pol polyprotein, FRET biochemical assay, screening (AID 372)
# Conditions: HIV-1 RT RNase H, FRET RNA/DNA substrate fluorescence; at 10 µM; active compounds read high
row,SMILES,inhibition
1,CCOC(=O)C1CCN(C(=O)c2cc(C(=O)OC)cc([N+](=O)[O-])c2)CC1,54% (active)
2,N#Cc1c(-c2cccc(Br)c2)c(C#N)c2nc3ccccc3n2c1N,9%
3,N#CC1=C(N)OC2=C(C(=O)CC(c3ccccc3)C2)C1c1coc2ccccc2c1=O (stereo not drawn),4%
4,Cc1ccc2nc(NNC(=O)CCC(=O)O)nc(-c3ccccc3)c2c1,15%
5,C=CCOC(=O)C1=C(C)NC2=C(C(=O)CCC2)C1c1ccc(OCc2ccccc2)c(OC)c1 (stereo not drawn),15%
6,NN1C(=O)c2ccc3c4c(ccc(c24)C1=O)CC3,0%
7,COc1ccccc1CNC(=O)c1cccc(N(C)C)c1,56% (active)
8,Cc1ccc(N(Cc2ccc(C(=O)N/N=C/c3ccc(OC4CSC4)cc3)cc2)S(C)(=O)=O)cc1C,56% (active)
9,CCOc1ccc(C(=O)NC(=S)Nc2cc(-c3nc4cc(C)ccc4o3)ccc2Cl)cc1,60% (active)
10,COC(=O)c1cccc(NC(=O)COc2ccc(Br)c(C)c2)c1,3%
11,Cc1c(OCc2c(F)cccc2Cl)ccc2c3c(c(=O)oc12)CCC3,0%
12,CC1=NN(c2cccc(C(=O)O)c2)C(=O)/C1=C\c1ccc(-c2ccc([N+](=O)[O-])cc2)o1,7%
13,COc1ccc(C(=O)COC(=O)c2ccc(N3C(=O)C4C5C=CC(C6CC56)C4C3=O)cc2)cc1 (stereo not drawn),9%
14,CCCCOc1ccc(C(=O)N2CCCc3ccccc32)cc1,13%
15,COc1cccc(-c2nc3cc(NC(=O)/C=C\c4ccccc4)ccc3o2)c1,62% (active)
16,COc1ccc(C(=O)NC(=S)Nc2cccc(-c3nc4cc(C)ccc4o3)c2)cc1[N+](=O)[O-],23%
17,Fc1ccc(Br)cc1SCCc1ccccn1,0%
18,O=C1S/C(=C/c2cccc(O)c2)C(=O)N1c1ccccc1,24%
19,Cc1ccc(-c2nc3cc(NC(=S)NC(=O)c4cccs4)ccc3o2)cc1,7%

row,SMILES,inhibition
1,CC1=C(C(=O)OCC2CCCO2)C(c2cc3c(cc2[N+](=O)[O-])OCO3)C2=C(CCCC2=O)N1 (stereo not drawn),6%
2,CCOC(=O)C1=C(C)N=c2s/c(=C\c3ccc(-c4cc(C)c(C)c([N+](=O)[O-])c4)o3)c(=O)n2C1c1ccc(Cl)cc1 (stereo not drawn),37%
3,O=C1NC(=O)N(c2ccc(Cl)cc2)C(=O)/C1=C\C=C\c1ccccc1[N+](=O)[O-],14%
4,C=CCOc1ccc(C=O)cc1I,25%
5,Cc1nnc(NC(=O)Cc2ccc(Br)cc2)s1,3%
6,CCOC(=O)C(CCCCCOc1ccccc1C(C)(C)C)C(=O)OCC,20%
7,COc1ccc(C(=O)NC(=S)Nc2ccc(-c3nc4ccc(C)cc4o3)cc2)cc1,12%
8,COc1ccc(C(=O)CSc2nc3c(c(-c4ccc(C)o4)c2C#N)CCCC3)cc1,15%
9,COc1ccc2c(c1)c(/C=C/c1nc3ccccc3c(=O)n1-c1ccccc1[N+](=O)[O-])c(C)n2C,1%
10,COc1cc(NC(=O)c2cc(Cl)c(OC)c(Cl)c2)ccc1NC(=O)c1cc2ccccc2o1,52% (active)
11,CC(=O)c1cccc(NC(=O)CC2S/C(=N\N=C(/C)C(C)(C)C)NC2=O)c1 (stereo not drawn),7%
12,Cc1cccc(OCCOC(=O)Nc2ccc(Cl)c(Cl)c2)c1,46%
13,Cc1ccc(N(CC(=O)NC2CCCC2)S(=O)(=O)c2ccc(F)cc2)cc1,5%
14,CCOC(=O)c1ccc(N2C(=O)C3C(C2=O)C2(c4ccccc4)C(=O)C3(c3ccccc3)C(c3ccc(OC)cc3)=C2c2ccc(OC)cc2)cc1 (stereo not drawn),44%
15,CC(Nc1cc(N2CCN(C)CC2)ccc1[N+](=O)[O-])c1ccc(Br)cc1 (stereo not drawn),9%
16,CCN(CC)c1ccc(C(=O)Nc2cc(Cl)cc(Cl)c2)cc1,20%
17,COc1ccc(-c2nc3cc(NC(=S)NC(=O)c4ccccc4C)ccc3o2)cc1Cl,56% (active)
18,CSCCNS(=O)(=O)c1ccc(C)c([N+](=O)[O-])c1,0%
19,COc1ccc(N2C(=O)/C(=C/c3cccn3-c3ccc(Br)cc3)C(=O)NC2=S)cc1,29%

# From PubChem BioAssay AID372 (MTDP, 2006)
